From PubChem BioAssay AID1159580 (chemical genetic matrix, 2015)
Several values for one entry are separate records, joined by “and”; a condition that tells them apart may be missing. Equal entries are not always repeated. The campaign covered roughly 5,500 compounds. About 2,000 (36%) were called active. About 18% were inconclusive and are not listed. No stated cut-off is given here; in the data, active means normalized growth mostly below about 0.91 (no sharp cut-off); inconclusive means no clear call, values can overlap the other calls; inactive means mostly above about 0.92. The list shows a part of the results.

Assay: chemical genetic growth profiling, strain panel (AID 1159580);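 further: tested at 20 µM; growth read once vehicle control cultures reached saturation at 30 °C; 1 = growth at the plate median or of vehicle wells; lower values mean less growth of the strain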
Details: S. cerevisiae deletion strains, growth OD

Measured: normalized growth

CC(C)(C)CC(C)(C)c1ccc(O)c(Cc2ccc(Cl)cc2Cl)c1
inactive: locus YAL021C, strain ccr4, active compounds read low 1 | locus YAL026C, strain drs2, active compounds read low 1.03 | locus YAL030W, strain snc1, active compounds read low 1.01 | locus YBL061C, strain skt5, active compounds read low 1.01 | locus YBR009C, strain hhf1, active compounds read low 0.995 | locus YBR021W, strain FUR4, active compounds read low 0.993 | locus YBR023C, strain chs3, active compounds read low 1.02 | locus YBR171W, strain sec66, active compounds read low 1.02 | locus YBR229C, strain ROT2, active compounds read low 1.01 | locus YBR231C, strain swc5, active compounds read low 1.01 | locus YBR279W, strain paf1, active compounds read low 1.02 | locus YCL011C, strain gbp2, active compounds read low 1.01 | locus YCL016C, strain dcc1, active compounds read low 1.01 | locus YCL029C, strain bik1, active compounds read low 1.02 | locus YCL061C, strain MRC1, active compounds read low 1.02 | locus YCL069W, strain vba3, active compounds read low 1.03 | locus YCR088W, strain abp1, active compounds read low 1.02 | locus YDL005C, strain med2, active compounds read low 1.03 | locus YDL035C, strain GPR1, active compounds read low 1.01 | locus YDL040C, strain nat1, active compounds read low 1 | locus YDL074C, strain BRE1, active compounds read low 1.01 | locus YDL101C, strain DUN1, active compounds read low 1 | locus YDL134C, strain PPH21, active compounds read low 1 | locus YDL185W, strain tfp1, active compounds read low 1.01 | locus YDL192W, strain arf1, active compounds read low 1.01 | locus YDR001C, strain nth1, active compounds read low 1.02 | locus YDR069C, strain doa4, active compounds read low 1.02 | locus YDR101C, strain arx1, active compounds read low 0.997 | locus YDR137W, strain rgp1, active compounds read low 1.03 | locus YDR159W, strain sac3, active compounds read low 1.02 | locus YDR162C, strain NBP2, active compounds read low 1 | locus YDR195W, strain ref2 1.08 | locus YDR297W, strain sur2, active compounds read low 1.01 | locus YDR318W, strain mcm21, active compounds read low 1.01 | locus YDR334W, strain swr1, active compounds read low 1.04 | locus YDR335W, strain msn5, active compounds read low 1.04 | locus YDR388W, active compounds read low 1.01 | locus YDR392W, strain spt3, active compounds read low 0.894 | locus YDR502C, strain sam2, active compounds read low 1.02 | locus YEL003W, strain gim4, active compounds read low 1.02 | locus YEL037C, strain rad23, active compounds read low 1.02 | locus YEL061C, strain CIN8 (second series), active compounds read low 1.03 | locus YEL061C, strain CIN8, active compounds read low 1 | locus YER015W, strain faa2, active compounds read low 1.01 | locus YER016W, strain bim1, active compounds read low 1.03 | locus YER110C, active compounds read low 1.02 | locus YER111C, strain swi4, active compounds read low 1.05 | locus YER155C, strain BEM2 (second series), active compounds read low 1.08 | locus YER155C, strain BEM2, active compounds read low 0.998 | locus YER167W, strain BCK2, active compounds read low 1 | locus YFR010W, strain ubp6, active compounds read low 1.02 | locus YGL078C, strain dbp3, active compounds read low 1.02 | locus YGL086W, strain mad1, active compounds read low 1.01 | locus YGL167C, strain pmr1, active compounds read low 1.02 | locus YGL173C, strain kem1, active compounds read low 1.02 | locus YGL227W, strain vid30, active compounds read low 1.02 | locus YGL240W, strain doc1, active compounds read low 1.03 | locus YGL248W, strain PDE1, active compounds read low 1 | locus YGL253W, strain hxk2, active compounds read low 1.03 | locus YGR078C, strain PAC10, active compounds read low 0.997 | locus YGR135W, strain pre9, active compounds read low 1.01 | locus YGR229C, strain SMI1, active compounds read low 0.992 | locus YGR252W, strain gcn5, active compounds read low 1.04 | locus YHR013C, strain ard1, active compounds read low 1.02 | locus YHR027C, strain rpn1, active compounds read low 1.02 | locus YHR030C, strain SLT2, active compounds read low 1 and 1.03 | locus YHR079C, strain IRE1 (second series), active compounds read low 1.01 | locus YHR079C, strain IRE1, active compounds read low 1.05 | locus YHR094C, strain hxt1, active compounds read low 1.01 | locus YHR129C, strain ARP1, active compounds read low 1.01 | locus YHR142W, strain chs7, active compounds read low 1.02 | locus YHR200W, strain rpn10, active compounds read low 1.01 | locus YIL066C, strain RNR3, active compounds read low 1.01 | locus YIL073C, strain SPO22, active compounds read low 1.04 | locus YIL125W, strain kgd1, active compounds read low 1.02 | locus YIR030C, strain dcg1, active compounds read low 1.02 | locus YJL092W, strain hpr5, active compounds read low 1.02 | locus YJL095W, strain BCK1 (second series), active compounds read low 1.01 | locus YJL095W, strain BCK1, active compounds read low 1.01 and 1.04 | locus YJL115W, strain asf1, active compounds read low 1.04 | locus YJL129C, strain trk1, active compounds read low 0.981 | locus YJL134W, strain LCB3, active compounds read low 1.01 | locus YJL154C, strain vps35, active compounds read low 1.02 | locus YJL164C, strain tpk1, active compounds read low 0.994 | locus YJL166W, strain qcr8, active compounds read low 1.02 | locus YJL168C, strain set2, active compounds read low 1.01 | locus YJL187C, strain SWE1 (second series), active compounds read low 1.01 | locus YJL187C, strain SWE1, active compounds read low 1.01 | locus YJR043C, strain POL32, active compounds read low 1.01 | locus YJR066W, strain TOR1, active compounds read low 0.925
